HCV NS3h FP = blocks HCV NS3 helicase binding to DNA | NS3h Cy5-dT15 DNA binding, fluorescence polarization | inhibition, % at 100 µM | 16,000 tested, 1.6% active | AID 687043;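 active = inhibition above the average over every tested compound plus 3 SD, cut at about 40% in these data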
Cy5 interf NS3h = enhances or quenches Cy5 fluorescence in NS3h assay | Cy5-dT15 DNA with NS3h, fluorescence interference; actives lie on both sides; signal over control mean, under 1 quenches | fluorescence interference ratio at 100 µM | 16,000 tested, 6% active | AID 720488;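 active = compound fluorescence over control fluorescence at most 0.8, a quencher, or at least a set upper limit, an enhancer; inactive = ratio between 0.8 and the set upper limit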
Numbers stand for hits; i = inactive. In the library only some 7.6% were active in any assay of this set; here they are far more common.

SMILES	HCV NS3h FP	Cy5 interf NS3h
Cc1cccc(NC(=O)COc2c(C)cc(C)cc2C)c1	i	i
COc1ccc(-n2c(Cc3ccccc3)n[nH]c2=S)c(OC)c1	i	i
CCOC(=O)C1=C(O)/C(=C/c2cccc(Br)c2)SC1=Nc1ccccc1	i	0.66
O=C(/C=C/c1ccc(S(=O)(=O)Nc2ccccc2)cc1)C1C(=O)c2ccccc2C1=O	i	0.47
CC(C)(C)NC(=S)Nc1ccccc1	i	i
Cc1cc(C)c(NC(=O)c2ccc([N+](=O)[O-])c(C)c2)c(C)c1	i	i
COc1ccc(C(CC(=O)c2ccccc2)S(=O)(=O)c2ccc(C)cc2)cc1 (stereo not given)	i	0.638
CC(C)C(=O)Nc1ccc(N2CCOCC2)cc1	i	i
COc1ccc(N2C(=O)/C(=C\c3ccsc3)SC2=S)cc1	i	i
CCOc1cccc(C(=O)Nc2nnc(-c3cccc(OCC)c3)s2)c1	i	i
Cc1cc(Cl)ccc1OCC(=O)Nc1ccc(Cl)cn1	i	i
CCOc1ccc2nc(SCC(=O)Nc3ccc(OC)cc3OC)sc2c1	i	i
CCCC(=O)Nc1ccc(N2CCOCC2)cc1	i	0.739
COc1ccc(NC(=O)CSc2nc3ccc(N4C(=O)c5ccccc5C4=O)cc3s2)c([N+](=O)[O-])c1	i	0.73
COC(=O)c1cccc(-n2c(C)cc(/C=C(\C#N)C(=O)Nc3ccc(F)cc3)c2C)c1	i	i
COc1cccc2c1CC/C(=C\c1cccc(I)c1)C2=O	i	i
CC(=O)Nc1ccc(C(=O)N2CC(C)CC(C)C2)cc1 (stereo not given)	i	0.687
COC(=O)C1=C(C(=O)OC)SC(=C2C(=S)C(C)(C)N(C(=O)c3cccc(F)c3)c3c(OC)cccc32)S1	i	i
Cc1cc(=O)n2c([nH]c3ccccc32)c1C(=O)O	i	0.79
Cc1cc(Cl)ccc1OCC(=O)Nc1ncn[nH]1	i	i
CC12CC3CC(C1)CC(CNC(=S)Nc1ccccc1)(C3)C2	i	i
O=C(CSc1nc2ccccc2[nH]1)Nc1ccc(F)c([N+](=O)[O-])c1	i	i
COC(=O)/C=C1\Nc2cc([N+](=O)[O-])ccc2NC1=O	i	0.72
S=C(NNc1nc2ccccc2s1)NC1CCCCC1	i	0.74
CCOC(=O)C1=C(N)Oc2ccc3ccccc3c2C1c1ccc(Br)cc1 (stereo not given)	i	i
SMILES	HCV NS3h FP	Cy5 interf NS3h
Cc1ccccc1NC(=O)C(=O)NCCc1ccccc1	i	i
Cc1ccc(C)c(Nc2nc3c(s2)CCCC3)c1	i	0.78
COC(=O)c1ccc(-c2ccc(/C=C3/SC(=S)N(c4ccccc4)C3=O)o2)cc1	i	i
Cc1cccc(/C=C2/SC(=S)N(C)C2=O)c1	i	0.68
CSc1nnc(-c2ccc(C)cc2)o1	i	0.69
Cc1cccc(NC(=O)Cc2ccccc2)c1C	i	i
CC1CC/C(=C\C=C\N(C)C)C(=O)/C1=C/C=C/N(C)C (stereo not given)	i	0.72
O=C1/C(=C/c2ccc(I)o2)SC(=S)N1c1ccccc1	i	0.69
CC(=O)c1ccc(N2CCC(C)CC2)c(F)c1	i	i
CCOc1ccc2nc(SCC(=O)NC(C)c3ccccc3)sc2c1 (stereo not given)	i	i
CC(=O)Nc1ccc(NC(=O)c2ccc(C)cc2)cc1	i	i
O=C(Nc1cc([N+](=O)[O-])ccc1O)c1cccc2ccccc12	i	i
CCc1ccc(NC(=O)C(=O)NCCc2ccc(F)cc2)cc1	i	0.69
Cc1ccc(/C(N)=N\OC(=O)c2ccc(C)c([N+](=O)[O-])c2)cc1	i	i
O=C1C2C(C(=O)N1c1cc(C(F)(F)F)ccc1Cl)C1C=CC2C12CC2 (stereo not given)	i	i
CC(C)OC(=O)c1cc2nc(-c3cccs3)cc(C(F)(F)F)n2n1	i	0.66
C=CCOc1ccc(Cl)cc1/C=C1/SC(=S)NC1=O	i	1.2
COc1ccc(N=C(NOC(C)=O)c2ccc(Cl)cc2)c(OC)c1	i	0.73
C=CCN1C(=O)/C(=C\c2ccc(C=O)cc2)SC1=S	i	i
Cc1cc(C)cc(NC(=O)C(=O)NCc2ccccc2)c1	i	i
CCOC(=O)CCc1c(C)nc2cc(-c3cccc(F)c3)[nH]n2c1=O	i	i
CCc1nnc(NS(=O)(=O)c2ccc(NC(=O)c3cc4ccccc4cc3OC)cc2)s1	i	i
CN1C(=O)/C(=C\c2ccsc2)SC1=S	i	0.69
COc1cccc(NC(=O)/C(=C/c2ccccc2)c2ccccc2)c1	i	i
Cc1c(Cl)cccc1NC(=O)c1cc2nc(-c3cccs3)cc(C(F)(F)F)n2n1	i	i
SMILES	HCV NS3h FP	Cy5 interf NS3h
CCc1nc(C)ccc1OC(=O)C1C2CC3CC(C2)CC1C3 (stereo not given)	i	i
CCOc1ccc(C=C2C(=O)NC(=S)NC2=O)cc1Cl	i	i
COc1ccc(NC(=O)c2cccc(Cl)c2)cc1Cl	i	0.7
O=C1/C(=C/c2cccc([N+](=O)[O-])c2)SC(=S)N1C1CCS(=O)(=O)C1 (stereo not given)	i	0.35
COc1ccc(OC)c(NC(=O)CN(c2cccc([N+](=O)[O-])c2)S(=O)(=O)c2ccccc2)c1	i	0.67
O=C(Nc1ccccc1)c1ccc(Cl)c(NC(=O)c2cccs2)c1	i	i
COc1ccccc1C(=O)Nc1cc(C)cc(C)c1	i	0.68
COc1ccc(/C=N\n2cnnc2)cc1Br	i	i
Cc1nc2ccccc2n1S(=O)(=O)c1ccc(Br)cc1	i	i
COCCNC(=O)CN(c1ccc(C)cc1)S(=O)(=O)c1ccc(SC)cc1	i	i
Nc1nnc(SCC(=O)Nc2ccccc2[N+](=O)[O-])s1	i	i
CCn1c(C)nc2cc(C(=O)Nc3ccccc3)ccc21	i	i
CSc1ccc(S(=O)(=O)N(CC(=O)Nc2cccc(C)c2)c2ccc(C)cc2)cc1	i	0.7
COc1ccc(-n2c(O)c(C=Nc3ccc(Cl)cc3)c(=O)[nH]c2=O)cc1	i	0.78
Cc1c(Cl)c([N+](=O)[O-])nn1CC(=O)N1CCCC1	i	i
C=CCc1c(C)nc2cc(-c3cccc(F)c3)[nH]n2c1=O	i	1.2
O=C(NC(NC(=S)Nc1cccc2ccccc12)C(Cl)(Cl)Cl)c1ccccc1 (stereo not given)	i	i
COc1ccc(C2C(=C(O)c3ccc(Cl)cc3)C(=O)C(=O)N2c2nccs2)cc1OC (stereo not given)	i	i
CC(C)C(NC(=O)c1ccc(N(C)S(=O)(=O)c2ccccc2)cc1)C(C)C	i	i
CC(=O)N1c2ccc(C)cc2C2(c3ccccc3)N(C(C)=O)c3ccc(C)cc3C12c1ccccc1 (stereo not given)	i	i
CCOC(=O)c1c(NC(=O)c2cncc(Br)c2)sc(C)c1C	i	i
Cc1ccc2nc(-c3ccc(O)cc3)sc2c1	i	i
COc1cc(NC(=O)c2cccc(F)c2)cc(OC)c1	i	i
